In PubChem BioAssay AID1159580 (chemical genetic matrix, 2015):
Among all 5,500 compounds or so, about 2,000 (36%) were called active. Not shown: some 18% with an inconclusive outcome. No stated cut-off is given here; in the data, active means normalized growth mostly below about 0.91 (no sharp cut-off); inconclusive means no clear call, values can overlap the other calls; inactive means mostly above about 0.92. Some of the results follow.

Assay: chemical genetic growth profiling, strain panel (AID 1159580);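 further: tested at 20 µM; growth read once vehicle control cultures reached saturation at 30 °C; 1 = growth at the plate median or of vehicle wells; lower values mean less growth of the strain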
Details: growth OD

Measured: normalized growth

CCN(CC)CCOc1ccc(/C(=C(\Cl)c2ccccc2)c2ccccc2)cc1
inactive: S. cerevisiae deletion strains, locus YKL009W, strain mrt4, hits give low values 0.917 | S. cerevisiae deletion strains, locus YKL068W, hits give low values 1.01 | S. cerevisiae deletion strains, locus YLR113W, strain HOG1, hits give low values 0.925 | S. cerevisiae deletion strains, locus YLR262C, strain YPT6 (second series), hits give low values 0.933 | S. cerevisiae deletion strains, locus YNL183C, strain NPR1, hits give low values 0.92 | S. cerevisiae deletion strains, locus YNL250W, strain rad50, hits give low values 0.922 | S. cerevisiae deletion strains, locus YNL271C, strain bni1, hits give low values 0.962 | S. cerevisiae deletion strains, locus YNL298W, strain CLA4, hits give low values 0.914 | S. cerevisiae deletion strains, locus YNL322C, strain KRE1 (second series), hits give low values 1.02 | S. cerevisiae deletion strains, locus YOR231W, strain MKK1, hits give low values 0.946 | S. cerevisiae deletion strains, locus YPL256C, strain CLN2, hits give low values 0.939 | S. cerevisiae deletion strains, locus YPR141C, strain kar3, hits give low values 1.03
active: S. cerevisiae deletion strains, locus YKL160W, strain elf1, hits give low values 0.195 | S. cerevisiae deletion strains, locus YKL190W, strain CNB1, hits give low values 0.0469 | S. cerevisiae deletion strains, locus YKR001C, strain vps1, hits give low values 0.0607 | S. cerevisiae deletion strains, locus YKR026C, strain gcn3, hits give low values 0.209 | S. cerevisiae deletion strains, locus YKR091W, strain srl3, hits give low values 0.171 | S. cerevisiae deletion strains, locus YLL001W, strain dnm1, hits give low values 0.108 | S. cerevisiae deletion strains, locus YLL026W, hits give low values 0.0855 | S. cerevisiae deletion strains, locus YLL041C, strain sdh2, hits give low values 0.129 | S. cerevisiae deletion strains, locus YLR027C, strain aat2, hits give low values 0.093 | S. cerevisiae deletion strains, locus YLR039C, strain RIC1, hits give low values 0.099 | S. cerevisiae deletion strains, locus YLR058C, strain SHM2, hits give low values 0.0491 | S. cerevisiae deletion strains, locus YLR102C, strain apc9, hits give low values 0.0621 | S. cerevisiae deletion strains, locus YLR221C, strain rsa3, hits give low values 0.104 | S. cerevisiae deletion strains, locus YLR258W, strain gsy2, hits give low values 0.0916 | S. cerevisiae deletion strains, locus YLR262C, strain YPT6, hits give low values 0.1 | S. cerevisiae deletion strains, locus YLR268W, strain sec22, hits give low values 0.0697 | S. cerevisiae deletion strains, locus YLR320W, strain mms22, hits give low values 0.182 | S. cerevisiae deletion strains, locus YLR330W, strain CHS5, hits give low values 0.0524 | S. cerevisiae deletion strains, locus YLR342W, strain FKS1 (second series), hits give low values 0.066 | S. cerevisiae deletion strains, locus YLR342W, strain FKS1, hits give low values 0.156 | S. cerevisiae deletion strains, locus YLR357W, strain rsc2, hits give low values 0.175 | S. cerevisiae deletion strains, locus YLR370C, strain arc18, hits give low values 0.0727 | S. cerevisiae deletion strains, locus YLR371W, strain rom2, hits give low values 0.0621 | S. cerevisiae deletion strains, locus YLR384C, strain iki3, hits give low values 0.714 | S. cerevisiae deletion strains, locus YLR418C, strain cdc73, hits give low values 0.0928 | S. cerevisiae deletion strains, locus YML016C, strain PPZ1, hits give low values 0.0474 | S. cerevisiae deletion strains, locus YML032C, strain rad52, hits give low values 0.0749 | S. cerevisiae deletion strains, locus YML120C, strain ndi1, hits give low values 0.121 | S. cerevisiae deletion strains, locus YML124C, strain tub3, hits give low values 0.0612 | S. cerevisiae deletion strains, locus YMR058W, strain fet3, hits give low values 0.0872 | S. cerevisiae deletion strains, locus YMR078C, strain ctf18, hits give low values 0.0745 | S. cerevisiae deletion strains, locus YMR125W, strain sto1, hits give low values 0.17 | S. cerevisiae deletion strains, locus YMR129W, hits give low values 0.129 | S. cerevisiae deletion strains, locus YMR205C, strain PFK2, hits give low values 0.145 | S. cerevisiae deletion strains, locus YMR223W, strain ubp8, hits give low values 0.0648 | S. cerevisiae deletion strains, locus YMR231W, strain pep5, hits give low values 0.0748 | S. cerevisiae deletion strains, locus YMR263W, strain SAP30, hits give low values 0.0606 | S. cerevisiae deletion strains, locus YMR307W, strain GAS1, hits give low values 0.123 | S. cerevisiae deletion strains, locus YNL067W, strain RPL9B, hits give low values 0.0497 | S. cerevisiae deletion strains, locus YNL071W, strain lat1, hits give low values 0.14 | S. cerevisiae deletion strains, locus YNL128W, strain TEP1, hits give low values 0.0656 | S. cerevisiae deletion strains, locus YNL209W, strain ssb2, hits give low values 0.126 | S. cerevisiae deletion strains, locus YNL233W, strain BNI4, hits give low values 0.057 | S. cerevisiae deletion strains, locus YNL248C, strain rpa49, hits give low values 0.191 | S. cerevisiae deletion strains, locus YNL307C, strain MCK1, hits give low values 0.0652 | S. cerevisiae deletion strains, locus YNL322C, strain KRE1, hits give low values 0.0484 | S. cerevisiae deletion strains, locus YNR049C, strain mso1, hits give low values 0.0907 | S. cerevisiae deletion strains, locus YNR052C, strain pop2, hits give low values 0.0587 | S. cerevisiae deletion strains, locus YOL006C, strain TOP1, hits give low values 0.117 | S. cerevisiae deletion strains, locus YOL147C, strain pex11, hits give low values 0.0607 | S. cerevisiae deletion strains, locus YOR001W, strain rrp6, hits give low values 0.337 | S. cerevisiae deletion strains, locus YOR061W, strain CKA2, hits give low values 0.0462 | S. cerevisiae deletion strains, locus YOR069W, strain VPS5, hits give low values 0.0488 | S. cerevisiae deletion strains, locus YOR070C, strain gyp1, hits give low values 0.0639 | S. cerevisiae deletion strains, locus YOR080W, strain dia2, hits give low values 0.289 | S. cerevisiae deletion strains, locus YOR083W, strain WHI5, hits give low values 0.102 | S. cerevisiae deletion strains, locus YOR106W, strain vam3, hits give low values 0.0804 | S. cerevisiae deletion strains, locus YOR136W, strain idh2, hits give low values 0.0748 | S. cerevisiae deletion strains, locus YOR144C, strain elg1, hits give low values 0.0617 | S. cerevisiae deletion strains, locus YOR184W, strain ser1, hits give low values 0.0757 | S. cerevisiae deletion strains, locus YOR265W, strain rbl2, hits give low values 0.0762 | S. cerevisiae deletion strains, locus YOR270C, strain vph1, hits give low values 0.0899 | S. cerevisiae deletion strains, locus YOR290C, strain snf2, hits give low values 0.112 | S. cerevisiae deletion strains, locus YOR316C, strain cot1, hits give low values 0.0599 | S. cerevisiae deletion strains, locus YPL051W, strain arl3, hits give low values 0.303 | S. cerevisiae deletion strains, locus YPL055C, strain LGE1, hits give low values 0.0709 | S. cerevisiae deletion strains, locus YPL078C, strain atp4, hits give low values 0.232 | S. cerevisiae deletion strains, locus YPL106C, strain sse1, hits give low values 0.136 | S. cerevisiae deletion strains, locus YPL240C, strain hsp82, hits give low values 0.0981 | S. cerevisiae deletion strains, locus YPL241C, strain CIN2, hits give low values 0.0508 | S. cerevisiae deletion strains, locus YPR119W, strain clb2, hits give low values 0.067 | S. cerevisiae deletion strains, locus YPR163C, strain tif3, hits give low values 0.0698 | S. cerevisiae deletion strains, locus YPR167C, strain met16, hits give low values 0.0645 | S. cerevisiae deletion strains, strain wtn01, hits give low values 0.0644 | S. cerevisiae strains, strain wild type, hits give low values 0.0486
